# Data published in PubChem BioAssay (EPA / NIEHS).
# “And” between values parts separate entries of the source, which are not always exact repeats. Equal entries are not always repeated. Inconclusive results are not listed. Some structures have more than one record in an assay (separate samples or runs), and their calls can disagree. The source made the active and inactive calls. The calls were made as follows, unless noted: active = hit-call score of the fitted dose curve at least 0.9, where 1 is the maximum; inconclusive = response in the unintended direction; inactive = score below 0.9.
# Tests used:
# [1] = molecular target: Cellular tumor antigen p53 (Homo sapiens) (UniProt P04637); test: TOX21_p53_BLA_p2_ratio: Tox21 HCT-116 p53 Agonism Beta-lactamase Assay, Ratio, Phase 2 (AID 2283592)
# Cellular tumor antigen p53 (Homo sapiens), sequence (P04637 whole entry, looked up): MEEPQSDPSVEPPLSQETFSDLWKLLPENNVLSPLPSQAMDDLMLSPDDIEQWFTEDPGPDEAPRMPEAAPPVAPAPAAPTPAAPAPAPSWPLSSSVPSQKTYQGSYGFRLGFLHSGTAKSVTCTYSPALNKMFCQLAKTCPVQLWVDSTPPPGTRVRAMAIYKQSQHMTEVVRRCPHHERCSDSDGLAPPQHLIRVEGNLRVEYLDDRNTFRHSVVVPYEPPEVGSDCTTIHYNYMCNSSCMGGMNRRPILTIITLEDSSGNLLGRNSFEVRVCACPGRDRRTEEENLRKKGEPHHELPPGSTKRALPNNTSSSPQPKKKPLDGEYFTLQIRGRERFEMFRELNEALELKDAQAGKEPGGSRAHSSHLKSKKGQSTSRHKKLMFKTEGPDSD
# In short: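 Cleaved-to-uncleaved substrate ratio (460 vs 530 nm) measured in HCT116 cells with an inducible beta-lactamase reporter linked to p53 activity. Compounds incubated 16 h at 37C before 2 h room-temperature CCF4-AM loading.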
# [2] = TOX21_p53_BLA_p3_viability: Viability Assessment in the Tox21 HCT-116 p53 Agonism Beta-lactamase Assay, Phase 3 (AID 2283593);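 also: cells exposed to compound for 16 h before reading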
# In short: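 HCT116 cells, 4000/well, dosed 5 h after plating by pin transfer (217-fold dilution from DMSO stock) and incubated 16 h at 37C, 5% CO2. Viability read as ATP luminescence with CellTiter-Glo after 30 min at room temperature.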
# [3] = molecular target: Cellular tumor antigen p53 (Homo sapiens) (UniProt P04637); test: TOX21_p53_BLA_p3_ratio: Tox21 HCT-116 p53 Agonism Beta-lactamase Assay, Ratio, Phase 3 (AID 2283596)
# In short: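 Cells were seeded at 4000/well, rested 5 h at 37C, then dosed with DMSO compound solutions (217-fold dilution) for 16 h. CCF4-AM substrate was loaded for 2 h at room temperature, and the 460/530 nm emission ratio was fitted for gain of signal versus DMSO.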
# [4] = TOX21_p53_BLA_p4_viability: Viability Assessment in the Tox21 HCT-116 p53 Agonism Beta-lactamase Assay, Phase 4 (AID 2283597);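 also: hits lower the luminescence signal meaning cytotoxicity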
# In short: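 Viability is taken as cellular ATP: after 16 h compound exposure of HCT116 cells and a 2 h room-temperature CCF4-AM substrate step, CellTiter-Glo reagent is added and luminescence is measured 30 min later.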
# [5] = molecular target: Cellular tumor antigen p53 (Homo sapiens) (UniProt P04637); test: TOX21_p53_BLA_p5_ratio: Tox21 HCT-116 p53 Agonism Beta-lactamase Assay, Ratio, Phase 5 (AID 2283599)
# In short: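 HCT-116 p53-bla cells (4000/well) plated 5 h, dosed with compound (217-fold DMSO dilution) for 16 h at 37 C; CCF4-AM substrate 2 h at room temperature. Activity is the 460/530 nm emission ratio (405 nm excitation), fitted in gain-of-signal direction versus DMSO.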
# [6] = molecular target: Cellular tumor antigen p53 (Homo sapiens) (UniProt P04637); test: TOX21_p53_BLA_p4_ratio: Tox21 HCT-116 p53 Agonism Beta-lactamase Assay, Ratio, Phase 4 (AID 2283601)
# In short: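 HCT-116 p53 beta-lactamase reporter cells (4000/well) preincubated 5 h, then compound (217-fold dilution of DMSO stock) for 16 h at 37C. CCF4-AM substrate added 2 h at room temperature; 460/530 nm emission ratio fitted upward versus DMSO.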
# [7] = TOX21_p53_BLA_p5_viability: Viability Assessment in the Tox21 HCT-116 p53 Agonism Beta-lactamase Assay, Phase 5 (AID 2283600)
# In short: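 Viability is taken from cellular ATP content, measured by luciferase luminescence in the same wells after the beta-lactamase ratio read. Cells are seeded at 4000 per well and exposed to DMSO-dissolved compounds, diluted 217-fold, for 16 h.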
# [8] = CCTE_Harrill_HTTr_Viability_MCF7: CCTE's 6-hour Cell Viability Assessment for the High-Throughput Transcriptomics (HTTr) Platform, in MCF-7 cells cultured in DMEM + 10% fetal bovine serum, Harrill Lab (AID 2284010; active = hit-call score of the fitted dose curve at least 0.9, where 1 is the maximum; inactive = score below 0.9)
# In short: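 PI exclusion, high-content imaging; 8-pt dilution series, 6 h exposure; bidirectional fit vs DMSO (neg. ctrl/baseline); gain of signal = loss of membrane integrity.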
# [9] = CCTE_Harrill_HTTr_Apoptosis_MCF7: CCTE's 6-hour Apoptosis Assessment for the High-Throughput Transcriptomics (HTTr) Platform, in MCF-7 cells cultured in DMEM + 10% fetal bovine serum, Harrill Lab (AID 2284011; active = hit-call score of the fitted dose curve at least 0.9, where 1 is the maximum; inactive = score below 0.9)
# In short: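 Cells are dosed with test chemicals at eight concentrations and imaged 6 hours later for caspase-3/7 activity using a green fluorogenic detection reagent. Activity is fitted in both directions against DMSO controls.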
# [10] = CCTE_Harrill_HTTr_CellCount_MCF7: CCTE's Cell Proliferation Assessment for the High-Throughput Transcriptomics (HTTr) Platform, Harrill Lab (AID 2284012);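 also: count of Hoechst-stained nuclei per well by high-content imaging in MCF-7 cells; cells exposed to compound for six hours; intended direction is loss of nuclei count meaning fewer cells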
# In short: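 Readout: Hoechst nuclear count by high-content imaging. MCF-7, 8-point dilution series, 6 h exposure. Bidirectional fit vs DMSO baseline.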
# [11] = molecular target: THRB (gene 7068) (UniProt P10828); test: TOX21_TRB_BLA_Antagonist_Followup_ratio: Tox21 Thyroid Hormone Receptor beta Antagonism Beta-lactamase (BLA) Follow-Up Assay, Ratio (AID 2283958)
# THRB (gene 7068), sequence (P10828 whole entry, looked up, the tested form may be a part): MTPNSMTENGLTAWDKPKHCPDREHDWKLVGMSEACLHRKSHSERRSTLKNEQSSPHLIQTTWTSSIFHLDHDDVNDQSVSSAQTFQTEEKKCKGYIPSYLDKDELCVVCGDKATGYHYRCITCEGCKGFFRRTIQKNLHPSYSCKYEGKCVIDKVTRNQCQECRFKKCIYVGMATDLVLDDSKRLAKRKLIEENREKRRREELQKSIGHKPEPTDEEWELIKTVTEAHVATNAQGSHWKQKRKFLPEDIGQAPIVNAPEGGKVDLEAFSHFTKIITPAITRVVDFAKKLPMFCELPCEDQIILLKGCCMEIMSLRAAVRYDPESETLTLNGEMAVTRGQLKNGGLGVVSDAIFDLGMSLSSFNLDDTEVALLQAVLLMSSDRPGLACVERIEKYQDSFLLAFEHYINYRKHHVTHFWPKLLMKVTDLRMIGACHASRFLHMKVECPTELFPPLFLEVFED
# In short: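 Read-out: blue/green (460:530 nm) ratio of cleaved to uncleaved CCF4-AM after 2 h at room temperature, fitted against DMSO baseline. HEK293T UAS-bla cells carrying GAL4-human TRβ LBD were exposed 18 h, 37C/5% CO2.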
# [12] = TOX21_TRB_BLA_Antagonist_Followup_viability: Viability Assessment in the Tox21 Thyroid Hormone Receptor beta Antagonism Beta-lactamase (BLA) Follow-Up Assay (AID 2283961)
# In short: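 Cytotoxicity is measured in parallel with the antagonist-mode TRβ beta-lactamase screen, using ATP-coupled luciferase luminescence. Engineered HEK293T cells are treated for 18 h with 11-point compound series in triplicate.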
# [13] = molecular target: THRB (gene 7068) (UniProt P10828); test: TOX21_TRB_COA_Antagonist_Followup_ratio: Tox21 Thyroid Hormone Receptor beta Antagonism through Coactivator Recruitment Follow-Up Assay, Ratio (AID 2283967)
# In short: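 GST-TRb LBD 5.0 nM + 0.10% BSA, compound added; fluorescein-SRC-2 peptide 200 nM, Tb-anti-GST Ab 2 nM. TR-FRET, ex 340 / em 520:495 ratio. Norm: DMSO 0%, T3 100%.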
# [14] = molecular target: Retinoic acid receptor RXR-alpha (Homo sapiens) (UniProt P19793); test: TOX21_TR_RXR_BLA_Antagonist_Followup_ratio: Tox21 Thyroid Hormone Receptor beta Retinoid X Receptor alpha (RXRa) Antagonism Beta-lactamase (BLA) Follow-Up Assay, Ratio (AID 2283972)
# Retinoic acid receptor RXR-alpha (Homo sapiens), sequence (P19793 whole entry, looked up, the tested form may be a part): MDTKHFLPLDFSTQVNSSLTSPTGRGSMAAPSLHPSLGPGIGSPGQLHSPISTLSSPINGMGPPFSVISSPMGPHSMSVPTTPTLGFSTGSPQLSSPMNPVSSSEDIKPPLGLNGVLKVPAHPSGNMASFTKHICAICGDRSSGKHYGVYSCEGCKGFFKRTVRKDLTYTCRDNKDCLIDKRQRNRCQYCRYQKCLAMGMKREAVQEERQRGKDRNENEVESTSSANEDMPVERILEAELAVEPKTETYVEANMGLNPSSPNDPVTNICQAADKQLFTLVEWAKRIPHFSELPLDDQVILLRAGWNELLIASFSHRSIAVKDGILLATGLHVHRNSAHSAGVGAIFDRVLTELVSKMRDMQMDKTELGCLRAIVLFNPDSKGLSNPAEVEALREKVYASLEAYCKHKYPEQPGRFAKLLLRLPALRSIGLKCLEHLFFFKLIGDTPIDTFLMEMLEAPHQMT
# In short: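 Antagonist mode used GAL4 UAS-driven beta-lactamase in HEK293T cells expressing RXRa, treated for 16 h with compound concentration series. Activity was taken from the blue/green (460:530 nm) ratio of cleaved to uncleaved substrate.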
# [15] = TOX21_TR_RXR_BLA_Antagonist_Followup_viability: Viability Assessment in the Tox21 Thyroid Hormone Receptor beta Retinoid X Receptor alpha (RXRa) Antagonism Beta-lactamase (BLA) Follow-Up Assay (AID 2283979)
# In short: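 RXRa-bla HEK293T cells (2,500/well, phenol red-free DMEM, 2% charcoal-stripped FBS) were attached 5 h, then exposed to compounds at 11 concentrations in triplicate for 16 h at 37C. Viability measured by CellTiter-Glo ATP luminescence, bidirectional fitting versus DMSO.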
smiles,measurement,setting,value
NC(Cc1ccc(F)cc1)C(=O)O (configuration not stated),outcome,[1],inactive
same,outcome,[2],inactive
same,outcome,[3],inactive
same,outcome,[4],inactive
same,outcome,[5],inactive
same,outcome,[6],inactive
O=C(O)Cc1ccccc1Oc1ccc(Cl)cc1Cl,outcome,[1],inactive
same,outcome,[2],inactive
same,outcome,[3],inactive
same,outcome,[4],inactive
same,outcome,[5],inactive
same,outcome,[7],inactive
same,outcome,[6],inactive
CO/N=C(\C(=O)N[C@@H]1C(=O)N2C(C(=O)O)=C(COC(C)=O)CS[C@H]12)c1csc(N)n1 (stereo in doubt),outcome,[1],inactive
same,outcome,[2],inactive
same,outcome,[3],inactive
same,outcome,[4],inactive
same,outcome,[5],inactive
same,outcome,[7],inactive
same,outcome,[6],inactive
Nc1c2c(nc3ccccc13)CCCC2,outcome,[1],inactive
same,outcome,[2],inactive
same,outcome,[3],inactive
same,outcome,[4],inactive
same,outcome,[5],inactive
same,outcome,[7],inactive
same,outcome,[6],inactive
same,outcome,[8],inactive
same,outcome,[9],inactive
same,outcome,[10],inactive
CCc1cc(Cl)c(OC)c(C(=O)NC[C@@H]2CCCN2CC)c1O,outcome,[1],inactive
same,outcome,[2],inactive
same,outcome,[3],inactive
same,outcome,[4],inactive
same,outcome,[5],inactive
same,outcome,[7],inactive
same,outcome,[6],inactive
same,outcome,[11],inactive
same,outcome,[12],inactive
same,outcome,[13],inactive
same,outcome,[14],inactive
same,outcome,[15],inactive
C=C1/C(=C\C=C2/CCC[C@]3(C)[C@@H]([C@H](C)OCCC(C)(C)O)CC[C@@H]23)C[C@@H](O)C[C@@H]1O,AC50,[1],12.7 µM (active)
same,outcome,[2],inactive
same,AC50,[3],14.3 µM (active)
same,outcome,[4],inactive
same,AC50,[5],13.5 µM (active)
same,outcome,[7],inactive
same,AC50,[6],9.97 µM (active)
Oc1ccc(OCc2ccccc2)cc1,AC50,[1],25.1 µM (active) and 9.17 µM (active)
same,outcome,[2],inactive
same,AC50,[3],25.7 µM (active) and 10.9 µM (active)
same,outcome,[4],inactive
same,outcome,[5],inactive
same,outcome,[7],inactive
same,AC50,[6],9.05 µM (active)
same,outcome,[6],inactive
same,outcome,[12],inactive
same,outcome,[15],inactive
N[C@H](CC(=O)O)C(=O)O,outcome,[1],inactive
same,outcome,[2],inactive
same,outcome,[3],inactive
same,outcome,[4],inactive
same,outcome,[5],inactive
same,outcome,[7],inactive
same,outcome,[6],inactive
C=C(C)C(=O)OCC(C)(C)COC(=O)C(=C)C,outcome,[1],inactive
same,outcome,[2],inactive
same,outcome,[3],inactive
same,outcome,[4],inactive
same,outcome,[5],inactive
same,outcome,[7],inactive
same,outcome,[6],inactive
O=C1N=C(O)CN1N=Cc1ccc(-c2ccc([N+](=O)[O-])cc2)o1,outcome,[1],inactive
same,outcome,[2],inactive
same,outcome,[3],inactive
same,outcome,[4],inactive
same,outcome,[5],inactive
same,outcome,[7],inactive
same,outcome,[6],inactive
Cc1cc(S(=O)(=O)O)c(N)cc1Cl,outcome,[1],inactive
same,outcome,[2],inactive
same,outcome,[3],inactive
same,outcome,[4],inactive
same,outcome,[5],inactive
same,outcome,[7],inactive
same,outcome,[6],inactive
